Values without a mark were called inactive. How the calls were made is not given here.
These molecules were tested on Aerobactin synthetase IucA (Klebsiella pneumoniae, hypervirulent) (assay: IucA enzyme inhibition, biochemical, LOPAC library, absorbance readout (AID 1346212;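 further: 100% = no compound wells and 0% = no enzyme wells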)). Conditions: IucA enzyme assay, absorbance (OD) readout; active compounds read low;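 tested at 8 µM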.
`C[C@H]1O[C@@H](n2cc(F)c(=O)[nH]c2=O)[C@H](O)[C@@H]1O` showed a remaining activity of 98.9%.
For `CCNC(=O)[C@H]1O[C@@H](n2cnc3c(N)nc(NCCc4ccc(CCC(=O)O)cc4)nc32)C(O)[C@H]1O` (stereo partly specified), the remaining activity was 109%.
`N=C1Sc2ccccc2C2=NCCCN12` gave a remaining activity of 118%.
`CN(C)CCCCSC(=N)N` was tested, and the remaining activity was 84.5%.
`Oc1ccccc1O` showed a remaining activity of 112%.
`CO[C@@]1(NC(=O)CSCC#N)C(=O)N2C(C(=O)O)=C(CSc3nnnn3C)CS[C@@H]21` gave a remaining activity of 118%.
`Cc1cnc(C(=O)NCCc2ccc(S(=O)(=O)NC(=O)NC3CCCCC3)cc2)cn1` gave a remaining activity of 81%.
In the case of `O=c1[nH]c(=O)n([C@H]2C[C@H](O)[C@@H](CO)O2)cc1/C=C/Br`, the remaining activity is reported as 123%.
Molecule `COc1ccc(/C=C/C(=O)Nc2ccccc2C(=O)O)cc1OC` has a remaining activity of 92.2%.
In the case of `C=CCN1CCc2c(cc(O)c(O)c2Br)[C@@H](c2ccccc2)C1`, the remaining activity is reported as 116%.
Work on `CN1CCc2cccc3c2[C@H]1Cc1ccc(O)c(O)c1-3` yielded a remaining activity of 107%.
`COc1ccc(CCNC[C@@H](O)c2ccc(O)cc2)cc1OC` was tested, and the remaining activity was 91.4%.
With `Cc1ccc(S(=O)(=O)N[C@@H](Cc2ccccc2)C(=O)CCl)cc1` the remaining activity was 107%.
`CC(=O)[C@@]1(O)CC[C@H]2[C@@H]3CCC4=CC(=O)CC[C@]4(C)[C@H]3CC[C@@]21C` showed a remaining activity of 106%.
`NC(N)=NC(N)=Nc1cccc(Cl)c1` was tested, and the remaining activity was 102%.
`NC[C@@H]1O[C@H](O[C@H]2[C@@H](O)[C@H](O[C@@H]3[C@@H](O)[C@H](N)C[C@H](N)[C@H]3O[C@H]3O[C@H](CO)[C@@H](O)[C@H](O)[C@H]3N)O[C@@H]2CO)[C@H](N)[C@@H](O)[C@@H]1O` gave a remaining activity of 104%.

From PubChem BioAssay
